Reference: PubChem BioAssay (NCI)
About 83,000 compounds went through this panel and 20% of them were active in at least one assay; those are over-represented in the sample as a whole.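 96-well plates, one dose, 48 hours. Percent growth reported; active if below 10.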 A number with no mark means an inactive call. Activity calls are given as the source filed them.

Legend:
Experiment in all cases: NCI-60 one-dose screen, 48 h (100 = growth as untreated, 0 = no growth, -100 = all killed)
Details in all cases: 10 µM unless noted
[1] = tested on: T-47D breast
[2] = tested on: BT-549 breast
[3] = tested on: SW-620 colon
[4] = tested on: MCF7 breast
[5] = tested on: HCT-116 colon
[6] = tested on: HCC-2998 colon
[7] = tested on: KM12 colon
[8] = tested on: MDA-MB-435 melanoma

Row | Compound | growth [1] | growth [2] | growth [3] | growth [4] | growth [5] | growth [6] | growth [7] | growth [8]
1 | CN1CCN(Cc2ccc(NC(=O)c3cncc(C#Cc4cnc5ccc(N6CCOCC6)nn45)c3)cc2C(F)(F)F)CC1 | -5.39% (active) | -71.7% (active) | -19.2% (active) | -69% (active) | -76.2% (active) | -33.2% (active) | -46.2% (active) | –
2 | CN1CCN(Cc2ccc(/C=N/Nc3ccnc4cc(Cl)ccc34)cc2)CC1 | 103% | 123% | 69.9% | 54.7% | 37% | 67.8% | 74.8% | –
3 | N#Cc1c(-c2cccs2)c(C#N)c(=O)n(Cc2nc3ccccc3[nH]2)c1N | 74.8% | 102% | – | 66.1% | 100% | 116% | 102% | 110%
4 | O=C(NNc1nc2cc(F)cc(F)c2n2cccc12)c1cccnn1 | 9.21% (active) | 31.5% | 22.1% | 10.4% | 22.4% | 65.6% | 24.2% | –
5 | O=C(Nc1cccc(C(F)(F)F)c1)N1CCN(c2cc(-c3cn(-c4ccccc4)nc3-c3cccc(O)c3)ccn2)CC1 | -5.55% (active) | 55.4% | – | 25.3% | 27.4% | 86.3% | 32% | 47.3%
6 | COc1cc2c3c(cc4c5c(ccc4c3c1OC)OCO5)N(CCN(C)C)C2=O | -5.03% (active) | -6.3% (active) | 7.13% (active) | 0.153% (active) | -12.2% (active) | -45.3% (active) | 8.95% (active) | –
7 | Cc1ccc([C@H]2c3[nH]c4ccccc4c3C[C@H]3C(=O)N(CCCCCCC(=O)NO)CC(=O)N23)s1 | 37.3% | 90.9% | 51.9% | 32.8% | 23.7% | 82.4% | 74.3% | –
8 | Cc1ccc(C(=O)CSc2nc3ccccc3c(=O)n2C)cc1 | 76.2% | 96.1% | 99.2% | 78.3% | 89.2% | 113% | 86.7% | –
9 | CC[C@]12C=CCN3CC[C@@]4(c5ccc(OC)cc5N(C)[C@H]4[C@@](O)(C(=O)OC)[C@@H]1OC(=O)CCN1CCc4ccccc4C1)[C@@H]32 | 84% | 93.2% | – | 82.5% | 90.9% | 69.5% | 103% | 95.6%
10 | Cc1ccc2c(n1)C(=O)C(Cl)=C(Nc1cccc(C(F)(F)F)c1)C2=O | -41.9% (active) | 123% | -0.806% (active) | -54.7% (active) | -25.9% (active) | 108% | 106% | –
11 | O=C(COc1ccc(/C=C2\C(=O)Nc3ccc(F)cc32)cc1)Nc1ccccc1 | 97.7% | 116% | – | 89.8% | 69% | 101% | 97.8% | 98.6%
12 | N#Cc1c(-c2cccs2)cc(-c2cnccn2)nc1SCC(=O)N/N=C/c1ccncc1 | 101% | 113% | 112% | 92.5% | 101% | 109% | 100% | –
13 | CC1=C(C)C(=O)C(Nc2ccc(C)cc2)=C(Br)C1=O | 15.7% | 104% | 103% | 76% | 35.4% | 104% | 104% | –
14 | NC(=S)n1c(=O)n(-c2cccc(C(F)(F)F)c2)c(=O)c2cc(-c3ccc(F)cc3F)ccc21 | -12.9% (active) | -7.8% (active) | – | 1.71% (active) | 3.05% (active) | 20.1% | 6.48% (active) | 2.32% (active)
15 | CC(C)C(/C=C/c1[nH]ncc1-c1cc(Cl)ccc1O)N1CCOCC1 (stereo not given) | 94.9% | 90% | – | 76.8% | 89.3% | 104% | 99.6% | 95.8%
16 | CC(=O)/C(N=Nc1ccc2oc(=O)ccc2c1)=C(\C)O | 8.7% (active) | 33.2% | 17.6% | 25.8% | 12.1% | 35.7% | 19% | –
17 | NC(N)=NS(=O)(=O)c1ccc(N=Nc2c(N)nn(-c3ccc([N+](=O)[O-])cc3[N+](=O)[O-])c2N)cc1 | 104% | 123% | – | 96.2% | 101% | 113% | 101% | 103%
18 | CC[C@]12CC(C(=O)OC)=C3Nc4ccccc4[C@@]34CCN(C14)[C@@H]1c3cc4c(cc3O[C@@H]1[C@H]2O)NC1=C(C(=O)OC)C[C@@]2(CC)C3N(CC[C@@]143)C[C@H]1O[C@H]12 (stereo not given in full) | 18.2% | 33.9% | 23.5% | 4.36% (active) | 2.44% (active) | -41.3% (active) | 13.4% | –
19 | O=C(COc1ccc(/C=C2\C(=O)Nc3ccc(Cl)cc32)cc1)Nc1ccc(Cl)cc1 | 68.8% | 70.2% | 45.5% | 56.3% | 15.9% | 89% | 43.2% | –
20 | C#CCn1cc(/C=N/Nc2nc(-c3ccc(Br)cc3)cs2)c2ccccc21 | 76.4% | 111% | 98.7% | 64.1% | 85.4% | 116% | 104% | –
21 | Cc1ccc(OCc2occc2C(=O)N2CCOCC2)cc1 | 93.1% | 117% | – | 85.6% | 105% | 103% | 107% | 100%
22 | O=C(CSc1nc2ccccc2c(=O)n1CCc1ccccc1)Nc1ccc(S(=O)(=O)Nc2ccc(Cl)nn2)cc1 | 88.6% | 98.9% | – | 79.7% | 93.4% | 102% | 98.8% | 99.8%
23 | C#CCN(C)CCCOc1ccc(NC(=O)CCCCCCC(=O)NO)cc1Cl | -2.41% (active) | 44.9% | 11.7% | 13.4% | 2.96% (active) | 12.9% | 24.8% | –
24 | COc1ccc(OC)c(NC(=O)CCCCCCNC(=O)C(O)(O)C(F)(F)F)c1 | 22.4% | 76.8% | – | 36.9% | 7.1% (active) | 51.5% | 43.5% | 30.1%
25 | CCOP(=O)(OCC)OC[C@]12CCC(C)(C)C[C@H]1C1=CC[C@@H]3[C@@]4(C)CC[C@H](OP(=O)(OCC)OCC)C(C)(C)[C@@H]4CC[C@@]3(C)[C@]1(C)CC2 | 26.2% | 54.1% | – | 28.1% | 18.5% | 73.1% | 63.9% | 62.1%
26 | O=S(=O)(NCCCNc1nccc(-c2[nH]c(-c3ccccc3)nc2-c2ccc(F)c(O)c2)n1)c1cccc(F)c1 | 73.4% | 96.4% | 120% | 78.3% | 72.2% | 114% | 88.9% | –
27 | C#Cc1nc(C(=O)NCCCCCCC(=O)NO)cs1 | -38.5% (active) | 50.3% | 0.565% (active) | 6.97% (active) | -18.2% (active) | 25.9% | -7.86% (active) | –
28 | CC1(C)CC[C@]2(C(=O)NCCCCCCN(CCCN)CCCN)CC[C@]3(C)C(=CC[C@@H]4[C@@]5(C)CC[C@H](O)C(C)(C)[C@@H]5CC[C@]43C)[C@@H]2C1 | 98.6% | 102% | – | 93.4% | 99.2% | 103% | 102% | 105%
29 | O=C(CSc1nc2ccccc2c(=O)n1-c1ccc(Cl)c(Cl)c1)Nc1ccc(S(=O)(=O)Nc2ccc(Cl)nn2)cc1 | 85.9% | 94.4% | – | 95.6% | 92% | 95.1% | 102% | 97.8%
30 | C/C(=N\NC(=O)Nc1ccccc1)c1nnn(-c2ccc([N+](=O)[O-])cc2)c1C | 98.2% | 111% | 104% | 97.9% | 99.5% | 106% | 101% | –
